Here are results for 46 compounds from PubChem BioAssay.

Assay [1] has as its target Tumor necrosis factor receptor superfamily member 10B (Homo sapiens) (UniProt O14763). In words: viability loss of caspase-8 NB7 cells with TRAIL – with/without TRAIL, luminescence panel, confirmation (AID 651596). To be noted: NB7 neuroblastoma + caspase-8, TRAIL sensitization, NB7 Caspase-8, with TRAIL, mean of runs, at 10 µM, stronger effect = higher value.
Assay in assay [2]: as above
Particulars: NB7 neuroblastoma + caspase-8, without TRAIL, NB7 Caspase-8, without TRAIL, mean of runs, at 10 µM.

Tumor necrosis factor receptor superfamily member 10B (Homo sapiens), sequence (O14763 whole entry, looked up): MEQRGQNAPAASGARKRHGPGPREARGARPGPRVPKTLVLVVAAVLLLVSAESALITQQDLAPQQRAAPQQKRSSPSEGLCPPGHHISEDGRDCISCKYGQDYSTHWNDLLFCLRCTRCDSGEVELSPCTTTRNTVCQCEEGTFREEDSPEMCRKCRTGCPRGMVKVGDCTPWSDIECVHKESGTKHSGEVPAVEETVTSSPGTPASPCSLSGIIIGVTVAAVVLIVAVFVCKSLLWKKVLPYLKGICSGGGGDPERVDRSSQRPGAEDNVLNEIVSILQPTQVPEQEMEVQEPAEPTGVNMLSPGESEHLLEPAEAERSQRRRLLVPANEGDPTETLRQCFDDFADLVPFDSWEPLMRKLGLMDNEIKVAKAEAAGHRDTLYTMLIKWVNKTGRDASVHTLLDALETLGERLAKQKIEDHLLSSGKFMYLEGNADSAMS

As for `CCN1CCN(Cc2ccc(NC(=O)c3ccc(C)c(NC(=O)c4c[nH]c5cc(C(F)(F)F)ccc5c4=O)c3)cc2C(F)(F)F)CC1`, the activity in assay [1] and in assay [2] was 98.8% in each case.

As for `COc1ccc2nc(NC(=O)c3ccccc3F)sc2c1`, the activity in assay [1] came to 78.1%; in assay [2], 73.8%.

On to `COc1ccccc1C=NN=C(NN=Cc1ccccc1OC)NN=Cc1ccccc1OC`, for which the activity in assay [1] worked out at 78%; in assay [2], 65.6%.

Take `CCOC(=O)CNC(=O)CSc1nnc(NC(=O)c2ccc(C)cc2)s1`: the activity is 94.5% in assay [1] and 92.5% in assay [2].

In the case of `CC(C)(C)c1ccc(-c2nnc(N)s2)cc1`, the figures for the activity in assay [1] and in assay [2] were 64.7% and 66.7%, respectively.

With `O=C(CCl)N1c2ccccc2SCC1c1ccccc1` (configuration not stated), the values for the activity in assay [1] and in assay [2] were 99.4% and 98.9%, respectively.

As for `Cc1nc(-c2ccc(NC(=O)c3ccccc3)cc2)cs1`, the activity is 80.8% in assay [1] and 76.2% in assay [2].

As for `O=C(NC(=S)Nc1ccccn1)c1ccc(-c2ccccc2)cc1`, the activity in assay [1] was found to be 76.3%; in assay [2], 72.8%.

`CC(C)(C)c1ccc(-c2noc(CCC(=O)Nc3cccnc3)n2)cc1`: the activity in assay [1] turned out to be 48.3%; in assay [2], 50.9%.

For `Cc1ccc(-c2nc(-c3ccccn3)no2)cc1[N+](=O)[O-]`, the activity in assay [1] worked out at 60.7%; in assay [2], 55%.

With `C[C@H](NC(=O)c1[nH]cnc1C(=O)Nc1ccc(CNC(=O)OC(C)(C)C)cc1)C(=O)OCc1ccccc1`, the activity in assay [1] stood at 63.1%; in assay [2], 37.6%.

For the compound `O=C(CCl)Nc1ccc(Oc2cnc3ccccc3n2)cc1`, the activity in assay [1] came out at 97.6%; in assay [2] it was 98.5%.

For `CCc1cc2c(COC(=O)c3cc(S(=O)(=O)N4CCOCC4)ccc3F)cc(=O)oc2cc1O`, the activity in assay [1] is 77.3%; in assay [2], 82.5%.

For the compound `C=CCNc1nc(NCc2ccc(NC(C)=O)cc2)c2sc(-c3ccccc3)cc2n1`, the activity in assay [1] amounted to 46.1%; in assay [2], 43.1%.

As for `Cc1ccc(C(=O)Nc2ccc3c(c2)OCO3)cc1`, the values for the activity in assay [1] and in assay [2] were 75.8% and 63%, respectively.

In the case of `COc1ccc(C(=O)Nc2ccccc2C(=O)Nc2cccnc2)cc1`, the figures for the activity in assay [1] and in assay [2] were 58.9% and 55.5%, respectively.

For `CC[C@@H](C)[C@H](CNC)NC[C@@H](Cc1cccc2ccccc12)NCCc1cccc(C(F)(F)F)c1`, the activity in assay [1] amounted to 86.9%; in assay [2], 97.8%.

As for `Cc1ccc2nc(-c3sc4nc(C)ccc4c3N)[nH]c2c1`, the activity in assay [1] was found to be 23.9%; in assay [2] it was 7.22%.

As to `CC(C)Cc1nc2oc3c(Cl)ncnc3c2c2c1CCC2`, the figures for the activity in assay [1] and in assay [2] were 95.9% and 96.4%, respectively.

For the compound `CCC1CCCCN1c1ccc([N+](=O)[O-])cc1/C=N/NC(=O)Cn1c2ccccc2c(=O)c2ccccc21` (configuration not stated), the results for the activity in assay [1] and in assay [2] were 60.3% and 66.7%, respectively.

With `Cc1ccc(C(C#N)=Cc2ccc3c(c2)OCO3)cc1`, the activity in assay [1] is 68.5%; in assay [2], 65.2%.

Turning to `COc1cc2c(cc1NC(=O)c1cccc([N+](=O)[O-])c1)oc1ccccc12`, the activity in assay [1] was -1.55%; in assay [2], -9.4%.

Take `CN(C)c1ccc(C(=O)Nc2nc3c(s2)CCCC3)cc1`: the activity was 51.9% in assay [1] and 48.6% in assay [2].

Regarding `O=C(Nc1ccc(N2CCN(C(=O)c3ccccc3)CC2)cc1)c1ccc([N+](=O)[O-])o1`, the activity in assay [1] stood at 89%; in assay [2] it was 99.3%.

With `COc1cc2ccccc2cc1C(=O)Nc1sc2c(c1C(N)=O)CCN(C(C)C)C2`, the values for the activity in assay [1] and in assay [2] were 79.4% and 98.2%, respectively.

With `Cc1nn(-c2ccccc2)c(Cl)c1CN(C(=O)CCl)c1ccc(Cl)cc1`, the activity in assay [1] was 99.3%; in assay [2], 99.6%.

In the case of `CN(CCO)c1cc(Sc2nc3ccccc3s2)c2nonc2c1[N+](=O)[O-]`, the activity in assay [1] was 18.5%; in assay [2] it was 91.7%.

On to `CCOc1ccc(-c2ccc(SCC)nn2)cc1`, for which the activity came to 75.4% in assay [1] and 71.5% in assay [2].

Take `CCOc1cccc2cc(-c3nnc(NCc4ccco4)s3)c(=O)oc12`: the values for the activity in assay [1] and in assay [2] were -11.9% and -7.67%, respectively.

On to `CCc1nnc(NC(=O)c2nc(S(=O)(=O)Cc3ccccc3)ncc2Cl)s1`, for which the activity in assay [1] is 95.4%; in assay [2], 74.3%.

With `CCOc1ccc(-n2c(SCC(N)=O)nc3c([nH]c4ccccc43)c2=O)cc1`, the activity in assay [1] worked out at 59.4%; in assay [2] it was 56.5%.

As to `CS(=O)(=O)Nc1cccc(NC(=O)C2Cc3c(-c4ccco4)ccnc3O2)c1` (configuration not stated), the activity was 35.7% in assay [1] and 27.8% in assay [2].

Regarding `C/C(=N\NC(=O)c1ccn(C)n1)c1cccc(NC(=O)c2ccc(C)s2)c1`, the activity in assay [1] came to 48.5%; in assay [2], 45.5%.

On to `COc1ccc2nc(-c3ccc(F)cc3)sc2c1`, for which the activity in assay [1] stood at 68.2%; in assay [2] it was 65.7%.

Consider `COc1cccc2sc3ccc(C#CC4(O)CCCCC4)cc3c(=O)c12`, for which the activity was 46.1% in assay [1] and 45.8% in assay [2].

Turning to `Fc1cccc2sc(Nc3nc4cc5c(cc4s3)OCCO5)nc12`, the activity in assay [1] is 40.2%; in assay [2], 28.4%.

Take `O=C(Nc1nc(=O)c2ccccc2s1)c1ccc(Cl)cc1`: the activity in assay [1] came to 66.1%; in assay [2] it was 72.6%.

On to `C/C=C/c1ccc(OCCCNC2CCCC2)c(OC)c1`, for which the values for the activity in assay [1] and in assay [2] were 1.5% and -12.4%, respectively.

Take `CCN1CCN(Cc2ccc(NC(=O)c3cc(NC(=O)c4cncc(-c5cccs5)c4)cc(OC)c3)cc2C(F)(F)F)CC1`: the figures for the activity in assay [1] and in assay [2] were 68% and 91.9%, respectively.

Take `N#Cc1c(NC(=O)c2ccccc2)sc2c1CCCCC2`: the activity in assay [1] was found to be 46.5%; in assay [2], 49.6%.

As to `CCOc1ccc(C(C)=O)cc1COC(=O)c1cnc(Cl)c(Cl)c1`, the activity in assay [1] amounted to 97.6%; in assay [2], 79.1%.

Consider `COc1ccc(C(=O)Nc2ccc3[nH]ccc3c2)cc1`, for which the activity in assay [1] turned out to be 95.1%; in assay [2], 95.3%.

With `COC(=O)CSc1ncnc2c1sc1nc3c(cc12)COC(C)(C)C3`, the activity in assay [1] amounted to 82.5%; in assay [2], 86.8%.

`O=C(NCCO)c1ccc2c3n(nc2c1)-c1ccccc1CO3`: the activity in assay [1] was determined as 78.9%; in assay [2], 78.8%.

Take `COc1cc(C(=O)Oc2ccccc2/C=N/NC(=O)c2ccc(C)cc2)cc(OC)c1OC`: the activity in assay [1] was found to be 51%; in assay [2], 52.7%.

For `COc1ccc2[nH]c3c(NCCC4=CCCCC4)ncnc3c2c1`, the activity in assay [1] stood at 35.8%; in assay [2], 44.1%.
